Laboratory results reported in PubChem BioAssay AID574 (The Scripps Research Institute Molecular Screening Center, 2007).
The campaign covered roughly 65,000 compounds. About 450 (0.69%) were called active.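 Rule for the calls: active = activation above a set limit, the screen-wide mean activation plus 3 SD (cut at about 8.5% in these data); inactive = the rest.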 The list comes from a sample in which actives are over-represented; it also holds similar structures and randomly drawn compounds.

target: 5-hydroxytryptamine receptor 1E (Homo sapiens) (UniProt P28566); assay: 5-HT1E receptor agonists, primary screen, cell-based, HTS (AID 574); conditions: CHO 5-HT1E Ga15 NFAT-bla reporter, FRET; at 6 µM; stronger effect = higher value;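 note: 100% = positive control agonist at 1 µM giving full maximal response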
Sequence (P28566 whole entry, looked up): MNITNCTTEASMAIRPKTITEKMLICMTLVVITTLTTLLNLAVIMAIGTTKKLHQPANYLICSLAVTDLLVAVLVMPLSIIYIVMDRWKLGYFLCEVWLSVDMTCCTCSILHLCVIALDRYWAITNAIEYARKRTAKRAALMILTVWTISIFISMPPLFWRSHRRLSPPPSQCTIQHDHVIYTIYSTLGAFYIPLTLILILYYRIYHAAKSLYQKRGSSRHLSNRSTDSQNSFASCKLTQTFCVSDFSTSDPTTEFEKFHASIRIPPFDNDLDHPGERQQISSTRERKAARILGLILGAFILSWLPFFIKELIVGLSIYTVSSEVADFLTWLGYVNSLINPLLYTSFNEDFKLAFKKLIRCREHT

Compound	activation
CC[N+]1(C)CCCC(OC(=O)C(O)(c2ccccc2)c2ccccc2)C1 (stereo not given)	-0.1% (inactive)
Fc1cccc(F)c1CN1CCN(Cc2c(F)cccc2F)CC1	1.1% (inactive)
O=C1NC(=O)C(C/C=C/c2ccccc2)C(=O)N1	0.1% (inactive)
CC(C)c1ccc(OCC(=O)N2CCN(C)CC2)c(Br)c1	-1.2% (inactive)
CC(=NC1CCN(Cc2ccccc2)CC1)c1c(O)n(C)c(=O)n(C)c1=O	0% (inactive)
CCOP(=S)(OCC)SCOC(=O)NCC(=O)OC	-0.2% (inactive)
c1ccc2sc(C3CCCNC3)nc2c1 (stereo not given)	98.8% (active)
Cc1ccc(P(=S)(c2ccc(C)o2)N2CCOCC2)o1	-1.7% (inactive)
COc1ccc(CN2CCN(c3ccccc3F)CC2)c(OC)c1	54.1% (active)
COc1ccccc1CN1CCN(C(=O)Cc2ccccc2)CC1	-0.5% (inactive)
